Assay results: the supplement of paper PMC6555819

How the values were obtained:
Experiment in all cases: PBM binding z-score (relative to random genomic background probes); higher = stronger binding; sequences stand for … in GC…GCGATTGACAGCGTAGAATGAAGG
[1] = tested on: FXR:RXRa (NR concentration 270 nM, RXRa partner concentration 90 nM)
Procedure, shortened: (§1)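 Ligand-free nuclear receptor dimers were bound for 1 h to custom Agilent 4×180K protein-binding microarrays. Detection used antibodies against each partner (one per run). Binding z-scores rest on regression-normalized fluorescence, with random background probes as the reference.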

[2] = tested on: LXRa:RXRa (NR concentration 270 nM, RXRa partner concentration 90 nM)
Procedure, shortened: as §1

[3] = tested on: LXRa homodimer (NR concentration 270 nM)
Procedure, shortened: as §1

[4] = tested on: LXRb:RXRa (NR concentration 270 nM, RXRa partner concentration 90 nM)
Procedure, shortened: as §1

[5] = tested on: LXRb homodimer (NR concentration 270 nM)
Procedure, shortened: as §1

[6] = tested on: PPARa:RXRa (NR concentration 270 nM, RXRa partner concentration 90 nM)
Procedure, shortened: as §1

[7] = tested on: PPARg:RXRa (NR concentration 180 nM, RXRa partner concentration 90 nM)
Procedure, shortened: as §1

[8] = tested on: PPARg:RXRa 270nM:90nM, anti-RXR (NR concentration 270 nM, RXRa partner concentration 90 nM)
Procedure, shortened: as §1

[9] = tested on: PPARg:RXRa 30nM:10nM, anti-RXR (NR concentration 30 nM, RXRa partner concentration 10 nM)
Procedure, shortened: as §1

[10] = tested on: PPARg:RXRa 90nM:30nM, anti-RXR (NR concentration 90 nM, RXRa partner concentration 30 nM)
Procedure, shortened: as §1

[11] = tested on: PPARg:RXRa DBDmut IVT, anti-RXR (DBD mutation: RXRa K156A/R161A, NR concentration 270 nM, RXRa partner concentration 90 nM)
Procedure, shortened: as §1

[12] = tested on: PPARg:RXRa IVT, anti-PPARg (NR concentration 270 nM, RXRa partner concentration 90 nM)
Procedure, shortened: as §1

[13] = tested on: PPARg DBDmut:RXRa IVT, anti-PPARg (DBD mutation: PPARg1 K132A/R137A, NR concentration 270 nM, RXRa partner concentration 90 nM)
Procedure, shortened: as §1

[14] = tested on: PPARg DBDmut IVT, anti-PPARg (DBD mutation: PPARg1 K132A/R137A, NR concentration 270 nM)
Procedure, shortened: as §1

[15] = tested on: PPARg homodimer (NR concentration 180 nM)
Procedure, shortened: as §1

[16] = tested on: PXR:RXRa (NR concentration 270 nM, RXRa partner concentration 90 nM)
Procedure, shortened: as §1

[17] = tested on: PXR homodimer (NR concentration 270 nM)
Procedure, shortened: as §1

[18] = tested on: RARa:RXR (NR concentration 270 nM, RXRa partner concentration 90 nM)
Procedure, shortened: as §1

[19] = tested on: RARa homodimer (NR concentration 270 nM)
Procedure, shortened: as §1

[20] = tested on: RARb:RXRa (NR concentration 270 nM, RXRa partner concentration 90 nM)
Procedure, shortened: as §1

Row | Sequence | PBM binding z-score [1] | PBM binding z-score [2] | PBM binding z-score [3] | PBM binding z-score [4] | PBM binding z-score [5] | PBM binding z-score [6] | PBM binding z-score [7] | PBM binding z-score [8] | PBM binding z-score [9] | PBM binding z-score [10] | PBM binding z-score [11] | PBM binding z-score [12] | PBM binding z-score [13] | PBM binding z-score [14] | PBM binding z-score [15] | PBM binding z-score [16] | PBM binding z-score [17] | PBM binding z-score [18] | PBM binding z-score [19] | PBM binding z-score [20]
1 | TCAGCTAGGTCAACGATGGTCAGCTAATCTGCTA | 3.13 | 2.34 | -0.215 | 1.41 | -0.491 | 3.2 | 2.64 | 2.95 | 2.5 | 2.66 | 4.15 | 4.22 | -0.361 | -0.524 | 1.38 | 1.42 | -0.591 | 1.96 | -0.477 | 4.05
2 | AGAATGAGGTTATACGTAGACCAGGGAAGAAAGT | 2.15 | 1.62 | -0.0461 | 1.41 | -0.0466 | 3.11 | 1.74 | 1.98 | 0.485 | 1.29 | 4.22 | 2.41 | 0.544 | 0.658 | 0.197 | 0.906 | 0.447 | 1.48 | 0.232 | 1.43
3 | CAATCTAGGTCACCGGAAGGTCAAAGTCCGCATG | 6.51 | 6.15 | 6.06 | 5.42 | 1.92 | 6.32 | 10 | 7.96 | 6.12 | 8.12 | 8.34 | 8.62 | 2.22 | 1.39 | 7.89 | 5.96 | 2.44 | 7.4 | 3.19 | 5.41
4 | GCAGACAGGTGCAACGCAGGTAACTCAGGGTGGC | -0.722 | -0.509 | -0.668 | -0.958 | -1.31 | -0.475 | 0.119 | -0.844 | -0.761 | -0.904 | -0.637 | -0.593 | -1.75 | -1.51 | -0.974 | -0.377 | -0.796 | 0.0404 | -1.09 | -0.3
5 | CGTCCAAGGTCAATGCTAGGTCTGTGAAAGCATT | 6.34 | 4.7 | 0.321 | 3.41 | 0.865 | 5.01 | 3.28 | 3.99 | 0.804 | 2.73 | 3.09 | 3.37 | 0.249 | 0.0297 | 2.17 | 3.74 | 0.712 | 3.88 | 0.767 | 5
6 | ATCTCTAGGTAAAAGTTTAGTGAATCCCGAGGAT | 0.336 | 0.276 | 0.317 | 0.0669 | 1.09 | 2.34 | 3.7 | 4.99 | 2.89 | 5.11 | 2.01 | 2.09 | 0.984 | 0.97 | 0.897 | 0.34 | 0.253 | 0.103 | 0.693 | 0.667
7 | GGAACGAGAGCAAAGTTGATAGCATCTGTCGACG | -0.381 | -0.564 | -0.809 | -0.767 | -1.1 | 2.02 | 3.1 | 4.59 | 3.13 | 5.43 | 0.164 | 0.909 | -1.31 | -0.755 | -0.156 | -0.47 | -0.418 | -0.331 | -1.16 | -0.296
8 | TCTCGGAGGACACGAAGGTCAGTGCTTTCCAGAG | 1.02 | 1.19 | -0.141 | 0.731 | -0.921 | 1.59 | 0.156 | 1.49 | 2.2 | 1.94 | 1.42 | 1.08 | -0.7 | -0.641 | 0.926 | 1.54 | 0.566 | 1.52 | -0.39 | 3.29
9 | TCTATTAGTTAATTAGGGCAACCGAAACAGCGGA | 0.524 | 0.526 | 0.315 | 0.637 | 0.558 | 2.73 | 2.2 | 2.94 | 3.88 | 3.37 | 4.63 | 5.38 | 1.64 | 1.52 | 0.99 | 0.546 | 0.152 | 0.998 | 1.68 | 1.04
10 | GGAAAGAGGGCAAGTTGATAGCAGAGTTTGATGG | 1.6 | 1.58 | 0.345 | 1.25 | 0.718 | 2.15 | 1.14 | 1.59 | 0.606 | 1.04 | 3.57 | 2.18 | 0.748 | -0.108 | 1.67 | 1.29 | 1.23 | 0.849 | 1.34 | 2.93
11 | CAGCCTAGGTCAGGGCCAGTTTAGGAGGAACGTT | 2.04 | 1.26 | -0.426 | 0.837 | -1.02 | 2.13 | 0.55 | 0.962 | -0.489 | 0.124 | 1.5 | 1.79 | -1.02 | -1.5 | 0.437 | 1.03 | -0.16 | 1.32 | -0.133 | 3.41
12 | ATCGAAAGGTCCAGGTGAGTATAGAGAAAGGGAA | 0.612 | 0.816 | 0.0552 | 0.22 | 0.494 | 0.594 | 0.347 | 0.503 | 0.287 | 0.512 | 0.212 | 0.948 | 0.53 | 0.059 | 0.583 | 0.112 | 0.251 | 0.303 | 0.409 | 1.24
13 | TCGAGTAGGTTCCCAATGGGGCATTCAGCTTTCT | -0.431 | -0.384 | -0.577 | -0.1 | -1.76 | -0.101 | -0.771 | 0.361 | 0.7 | 0.426 | 0.883 | 0.261 | -1.28 | -1.09 | -0.805 | -0.411 | -1.24 | -0.343 | -1.9 | -0.327
14 | CCTAGTTGGTCAAGGTCGCACACGCTATAGGTAC | 1.28 | 0.906 | 0.275 | 1.18 | -0.0478 | 1.68 | 1.15 | 1.37 | 0.0592 | 0.958 | 1.4 | 1.87 | 0.308 | 0.288 | 1.55 | 1.57 | 1.04 | 1.69 | 0.482 | 2.43
